FEN1 inh – inhibitors of human flap endonuclease 1; Potency, µM (doses to about 114 µM), actives largely listed as inhibitors; P39748; Recombinant FEN1 flap cleavage, fluorescence, 15 min; 0.35% of 390,000 active; further: nearly all actives have a fitted effect of over 65% in size
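Quantitative HTS format: each compound was titrated, incubated with 10 nM nuclease for 15 min at room temperature, then challenged with flap substrate at 50 nM final. Signal change over 15 min gave concentration–effect curves.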
Pol iota inh – blocks human DNA polymerase iota activity; Q9UNA4; Pol iota fluorescent replication assay, 10 min; Potency, µM (series often up to 115 µM), actives largely listed as inhibitors; 1% of 390,000 active; AID 588590
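Fluorescent replication assay read twice, at 0 min and 10 min after adding 50 nM (final) substrate. Enzyme (10 nM) and compounds were first incubated 15 min at room temperature; enzyme-free buffer wells were negative controls.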
Pol beta inh – DNA polymerase beta (human) inhibition | AID 485314 | 1.3% of 340,000 active | P06746 | Potency, µM (highest dose often 114 µM), most hits filed as inhibitors | Pol beta primer extension/strand displacement, fluorescence kinetic
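Pol beta (10 nM) was preincubated with compound for 15 min at room temperature. The reaction was then started with 50 nM substrate and read immediately and after a further 10 min at room temperature.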
POLH inh – blocks human DNA polymerase eta activity; Q9Y253; recombinant Pol eta, fluorescent DNA replication assay; Potency, µM (top dose mostly 114 µM), most hits filed as inhibitors; 1.2% of 390,000 active; AID 588591
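Pol eta (10 nM) was preincubated with compounds for 15 min at room temperature, after which fluorescent replication substrate (50 nM final) was added to start the reaction. Fluorescence was read kinetically at 0 and 10 min.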
WRN inhibitor – inhibitors of human WRN helicase; Q14191; WRN helicase unwinding, fluorescent forked duplex, kinetic; Potency, µM (top dose mostly 114 µM), most hits filed as inhibitors; 0.46% of 360,000 active; AID 651768; further: nearly all actives have a fitted effect of over 55% in size
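Kinetic fluorescence helicase assay: unwinding of a quenched forked DNA duplex (100 nM final) with 2 mM ATP final raises red fluorescence (525/598 nm). Compounds sat 15 min at room temperature with 20 nM WRN beforehand.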
Pol kappa inh – blocks human DNA polymerase kappa activity; purified Pol kappa, fluorescent DNA synthesis assay, 10 min; Q9UBT6; 0.53% of 400,000 active; Potency, µM (highest dose often 107 µM), actives largely listed as inhibitors; AID 588579
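Activity was followed as the change in fluorescence between reads at 0 and 10 min after starting the reaction with 50 nM substrate. Beforehand, 10 nM polymerase had been preincubated with compound for 15 min at room temperature.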
TbPGK inh – TbPGK inhibition, hit validation. TbPGK coupled GAPDH assay, Kinase-Glo luminescence. shares compounds with Pol kappa inh. AID 686980. 79% of 500 active. Potency, µM (titrated, usually from 57.5 µM), usual class: inhibitors; further: nearly all actives have a fitted effect of over 65% in size
Target sequence (P07378 whole entry, looked up): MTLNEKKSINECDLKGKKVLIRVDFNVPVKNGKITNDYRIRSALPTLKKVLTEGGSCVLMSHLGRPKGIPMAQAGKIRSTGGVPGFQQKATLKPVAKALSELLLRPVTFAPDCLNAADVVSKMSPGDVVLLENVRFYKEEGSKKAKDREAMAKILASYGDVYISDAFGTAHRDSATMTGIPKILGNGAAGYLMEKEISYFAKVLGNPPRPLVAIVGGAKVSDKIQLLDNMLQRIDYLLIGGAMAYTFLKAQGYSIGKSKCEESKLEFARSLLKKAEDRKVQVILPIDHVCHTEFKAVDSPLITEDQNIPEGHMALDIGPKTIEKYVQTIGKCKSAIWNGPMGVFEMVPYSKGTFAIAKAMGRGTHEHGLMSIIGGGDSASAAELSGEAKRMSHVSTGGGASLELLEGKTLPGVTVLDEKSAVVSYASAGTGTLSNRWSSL
Pol iota confirm – Inhibitors of human DNA polymerase iota, confirmation | Potency, µM, actives largely listed as inhibitors | shares compounds with Pol kappa inh | AID 720496 | 77% of 1,500 active | Pol iota primer extension, TAMRA/BHQ fluorescence
Each line names hits and unclear results; the compound was inactive in the other large screens (follow-up assays come after a bar, where shown). A selection: hits, their analogues and other compounds. The true share with any hit is near 2.4%. The call rests on the fitted dose curve; in most records, active means well fitted curve in the direction sought with a large enough effect; inconclusive means small, poorly fitted or top-dose-only effect, or another doubt; inactive means no such curve, though single readings can be large; an effect the other way counts as inactive or inconclusive.

CCOC(=O)N1CCC(=NNC(=O)NC2CCCCC2)CC1	none
OC[C@@H]1CCC[C@@H](n2cnc3c(=S)nc[nH]c32)O1	none (no result: Pol beta inh, POLH inh, WRN inhibitor)
CCN1C(=O)CS/C1=N\S(=O)(=O)c1ccc(Cl)cc1	none
COc1ccc(C=C2SC(=S)N(CCCN3CCOCC3)C2=O)c(OC)c1	none (no result: FEN1 inh, Pol iota inh, Pol beta inh, Pol kappa inh)
COc1ccc(CNC(=O)C2CCCN(c3nnc(C)c4c(C)n(-c5ccc(C)cc5)nc34)C2)cc1 (centres undefined)	POLH inh inconclusive (no result: WRN inhibitor)
Cn1cnnc1-c1cccc(NC(=O)c2cc(F)c(F)cc2Cl)c1	none
CCCCn1c(NC(C)=O)c(C#N)c2nc3ccccc3nc21	Pol iota inh inconclusive
CC(C)Cn1c(SCC(=O)N2CC(=O)Nc3ccccc32)nc2ccccc21	none
O=c1cc(/C=C/c2ccccc2)oc2c1ccc1ccccc12	Pol iota inh inconclusive, POLH inh inconclusive
CSc1ccc(C=NNc2ccc(S(=O)(=O)Nc3ccccc3C(=O)O)cc2[N+](=O)[O-])cc1	Pol iota inh 25.1µM, POLH inh inconclusive, WRN inhibitor inconclusive, Pol kappa inh inconclusive (no result: Pol beta inh) | TbPGK inh 4.11µM
COc1ccc(-n2nnc3c(=O)n(CC(=O)Nc4ccc5c(c4)OCCO5)cnc32)cc1OC	Pol beta inh inconclusive, POLH inh 25.1µM | Pol iota confirm 67
COc1ccc(C(=O)NNC(=O)c2ccccn2)cc1	none | TbPGK inh 5.17µM
N/C(=N\OC(=O)c1ccccc1Cl)c1ccccn1	none | TbPGK inh 16.3µM
O=C(Nc1ccccn1)c1ccc2c(c1)OCO2	none
NC(=S)N/N=C/c1cccc(O)c1O	Pol iota inh 79.4µM, Pol kappa inh inconclusive | Pol iota confirm 67
O=C(Nc1ccc(Cc2ccc(NC(=O)Nc3cccnc3)cc2)cc1)Nc1cccnc1	POLH inh 44.7µM (no result: FEN1 inh, Pol iota inh, Pol beta inh, Pol kappa inh) | Pol iota confirm inconclusive
N/C(=N\OC(=O)c1ccc(Cl)cc1)c1ccccn1	none | TbPGK inh 14.6µM
CCc1ccc(NC(=O)c2ccc(F)c(S(=O)(=O)NCCc3ccc(OC)c(OC)c3)c2)cc1	Pol iota inh inconclusive (no result: WRN inhibitor)
COc1ccc(Br)cc1CNc1ccc2[nH]c(=O)[nH]c2c1	none
COc1ccc(OC)c(-c2c3cc(O)c(=O)cc-3oc3cc(O)c(O)cc23)c1	FEN1 inh 12.6µM, Pol iota inh inconclusive, Pol beta inh 44.7µM, WRN inhibitor 79.4µM, Pol kappa inh inconclusive (no result: POLH inh) | TbPGK inh 0.366µM
CSc1ccc(/C=C/c2nc3ccccc3n2S(=O)(=O)c2ccc(F)c(C)c2)cc1	none (no result: WRN inhibitor) | TbPGK inh 10.3µM
Cc1ccsc1/C=N/Nc1nc(=O)[nH]nc1C	none | TbPGK inh 18.3µM
Cc1ccc(C(=O)O/N=C(\N)c2ccccn2)c(C)c1	none | TbPGK inh 7.3µM
COc1ccccc1C(=O)COC(=O)CNC(=O)c1ccc(Br)o1	none (no result: Pol beta inh)
O=C(CNc1ccc2ccccc2c1)N/N=C/C=C/c1cccc([N+](=O)[O-])c1	Pol iota inh inconclusive, Pol beta inh inconclusive, POLH inh 15.8µM | Pol iota confirm 75.2
Nc1ccc(CC(N)c2csc(Nc3nncc4ccccc34)n2)cc1 (centres undefined)	none (no result: FEN1 inh, Pol iota inh, Pol beta inh, POLH inh, Pol kappa inh)
COc1ccc(C(=O)O/N=C(\N)c2ccccn2)cc1	none | TbPGK inh 5.17µM
O=C(CCS(=O)(=O)c1ccc(Br)cc1)NCc1ccco1	Pol beta inh inconclusive, POLH inh inconclusive | TbPGK inh 16.3µM
NNc1nc2c(-c3ccc(Cl)cc3)nnn2c2ccccc12	Pol beta inh inconclusive
O=C(O)c1ccc2c(c1)[C@@H]1C=CC[C@@H]1[C@H](c1ccccn1)N2	FEN1 inh 31.6µM, Pol iota inh 3.55µM, POLH inh 6.31µM, WRN inhibitor 35.5µM, Pol kappa inh 10µM (no result: Pol beta inh) | TbPGK inh 16.3µM

High-throughput results: PubChem BioAssay, National Center for Advancing Translational Sciences (NCATS)
